{"source": "the antibiotic and cytotoxicity screens of Wong et al. (2023)", "note": "Among all 39,000 compounds or so, about 1,500 (3.8%) were called active. This is one part of a sample in which actives are shown more often than they occur.", "data": [{"system": "HSkMC (human skeletal muscle cells)", "test": "cytotoxicity call (relative viability < 0.9)", "details": "10 µM", "values": [{"smiles": "Cn1c(CN)nc2ccccc2c1=O", "cytotoxicity call": "inactive"}, {"smiles": "Cc1ccc(S(=O)(=O)N(C)C[C@H]2Oc3c(NC(=O)C4CC4)cccc3C(=O)N([C@@H](C)CO)C[C@H]2C)cc1", "cytotoxicity call": "inactive"}, {"smiles": "O=C(C[C@@H]1CC=CCC[C@@H](Cc2ccc(F)cc2)C(=O)OC[C@H](Cc2c[nH]c3ccccc23)NC1=O)N[C@@H](CO)Cc1ccccc1", "cytotoxicity call": "inactive"}, {"smiles": "CCC(=O)N(C)C[C@H]1Oc2ncc(C#C[C@@H](C)O)cc2C(=O)N([C@H](C)CO)C[C@@H]1C", "cytotoxicity call": "inactive"}, {"smiles": "NCC[C@@H]1CC[C@@H](NC(=O)c2ccccc2F)[C@@H](CO)O1", "cytotoxicity call": "inactive"}, {"smiles": "COc1ccc(-c2cnc3c(c2)C(=O)N([C@H](C)CO)C[C@H](C)[C@H](CN(C)S(=O)(=O)c2cccs2)O3)cc1", "cytotoxicity call": "inactive"}, {"smiles": "C[C@H]1CN([C@@H](C)CO)C(=O)Cc2cc(NC(=O)Nc3ccc4c(c3)OCO4)ccc2O[C@@H]1CN(C)C(=O)Nc1cccc2ccccc12", "cytotoxicity call": "inactive"}, {"smiles": "COc1ncc(-c2nc(N3CCOCC3)nc3c(CN4CCC(C(C)(C)O)CC4)cc(F)cc23)cc1NS(C)(=O)=O", "cytotoxicity call": "inactive"}, {"smiles": "C[C@H]1CN([C@@H](C)CO)S(=O)(=O)c2ccc(-c3cccnc3)cc2O[C@@H]1CN(C)C(=O)c1cccc(F)c1", "cytotoxicity call": "inactive"}, {"smiles": "C[C@H](CO)N1C[C@H](C)[C@H](CN(C)Cc2ccc(C(F)(F)F)cc2)OCCCC[C@H](C)Oc2ccc(NS(=O)(=O)c3ccccc3)cc2C1=O", "cytotoxicity call": "inactive"}, {"smiles": "COc1ccc(NC(=O)N(C)C[C@H]2Oc3c(NC(=O)Nc4ccc(C(F)(F)F)cc4)cccc3C(=O)N([C@@H](C)CO)C[C@H]2C)cc1", "cytotoxicity call": "inactive"}, {"smiles": "NC(=O)N1C(=O)[C@H]2[C@H](C1=O)[C@H]1C=C(CCCO)[C@@H]2[C@H](c2ccc(CN3CCCC3)cc2)N1Cc1sc2ccccc2c1Cl", "cytotoxicity call": "inactive"}, {"smiles": "C[C@@H]1CN([C@@H](C)CO)C(=O)Cc2cc(NS(=O)(=O)c3ccc(Cl)cc3)ccc2O[C@H]1CN(C)Cc1ccc(C(F)(F)F)cc1", "cytotoxicity call": "inactive"}, {"smiles": "C[C@H](CO)N1C[C@H](C)[C@H](CN(C)C(=O)Nc2ccc(C(F)(F)F)cc2)Oc2c(NC(=O)NC3CCCCC3)cccc2C1=O", "cytotoxicity call": "inactive"}, {"smiles": "C[C@@H]1CCCCO[C@@H](CN(C)C(=O)Nc2ccc3c(c2)OCO3)[C@@H](C)CN([C@H](C)CO)C(=O)c2cc(NC(=O)NC3CCCCC3)ccc2O1", "cytotoxicity call": "inactive"}, {"smiles": "COc1ccc(CCNS(=O)(=O)c2cn(C)c(=O)n(C)c2=O)cc1", "cytotoxicity call": "inactive"}, {"smiles": "C[C@H]1CN([C@@H](C)CO)C(=O)c2cccc(NC(=O)Nc3ccc(F)cc3)c2O[C@H]1CN(C)Cc1ccc(Cl)c(Cl)c1", "cytotoxicity call": "inactive"}, {"smiles": "Cc1noc(C)c1NC(=O)Nc1cccc2c1O[C@@H](CN(C)C(=O)Nc1ccc(C(F)(F)F)cc1)[C@H](C)CN([C@H](C)CO)C2=O", "cytotoxicity call": "inactive"}, {"smiles": "C[C@H](CO)N1C[C@H](C)[C@H](CN(C)C(=O)Nc2ccc(C(F)(F)F)cc2)OCCCC[C@H](C)Oc2ccc(NS(=O)(=O)c3ccc(Cl)cc3)cc2C1=O", "cytotoxicity call": "inactive"}, {"smiles": "C[C@H](CO)N1C[C@H](C)[C@H](CN(C)Cc2ccc(Cl)c(Cl)c2)Oc2ccc(NS(=O)(=O)c3ccc(Cl)cc3)cc2C1=O", "cytotoxicity call": "active"}, {"smiles": "C[C@H]1CN([C@@H](C)CO)C(=O)c2cccc(NC(=O)CCCCCC(=O)Nc3ccccc3N)c2O[C@@H]1CN(C)Cc1ccc(-c2ccccc2)cc1", "cytotoxicity call": "active"}, {"smiles": "O=C(NC1(c2ccccc2)CC1)c1c(CN2CCC(N3CCCCC3)CC2)c(-c2cccc(C(F)(F)F)c2)nc2cc(Br)ccc12", "cytotoxicity call": "active"}, {"smiles": "COc1ccc(NC(=O)Nc2ccc3c(c2)C(=O)N([C@@H](C)CO)C[C@@H](C)[C@@H](CN(C)Cc2ccc(C(F)(F)F)cc2)OCCCC[C@H](C)O3)cc1", "cytotoxicity call": "inactive"}, {"smiles": "COc1ccc(NC(=O)Nc2ccc3c(c2)[C@@H]2C[C@@H](CC(=O)NCc4ccncc4)O[C@H](CO)[C@@H]2O3)cc1", "cytotoxicity call": "inactive"}, {"smiles": "C[C@H](CO)N1C[C@H](C)[C@@H](CN(C)Cc2ccc(C(=O)O)cc2)Oc2c(NC(=O)c3ccc(-c4nccs4)cc3)cccc2C1=O", "cytotoxicity call": "inactive"}, {"smiles": "CCN(CC)CCOc1ccc(Nc2ncc3cc(-c4c(Cl)cccc4Cl)c(=O)n(C)c3n2)cc1", "cytotoxicity call": "active"}, {"smiles": "CN(C)C(=O)c1cccc(-c2ccc3n(c2=O)C[C@H]2[C@H](CO)[C@@H](C(=O)NCC4CC4)N[C@@H]32)c1", "cytotoxicity call": "inactive"}, {"smiles": "C[C@@H]1CN([C@@H](C)CO)C(=O)c2cccc(NC(=O)C3CC3)c2O[C@@H]1CN(C)Cc1ccc(C(=O)O)cc1", "cytotoxicity call": "inactive"}, {"smiles": "C[C@@H]1CN([C@H](C)CO)C(=O)c2cc(NC(=O)Cc3cn(C)c4ccccc34)ccc2O[C@@H]1CN(C)Cc1ccc(C(F)(F)F)cc1", "cytotoxicity call": "active"}, {"smiles": "CC(C)NC(=O)Nc1ccc2c(c1)C(=O)N([C@@H](C)CO)C[C@@H](C)[C@H](CN(C)S(=O)(=O)c1cn(C)cn1)O2", "cytotoxicity call": "inactive"}, {"smiles": "C[C@@H]1CN([C@@H](C)CO)C(=O)c2cc(NS(=O)(=O)c3ccc(Cl)cc3)ccc2O[C@@H]1CN(C)Cc1ccc(Cl)c(Cl)c1", "cytotoxicity call": "active"}, {"smiles": "C=CC[C@@H](CC(=O)N(CCO)Cc1ccccc1)C(=O)N[C@@H](COC(=O)[C@H](CC=C)Cc1ccc(F)cc1)Cc1c[nH]c2ccccc12", "cytotoxicity call": "active"}, {"smiles": "C[C@H](CO)N1C[C@H](C)[C@H](CN(C)Cc2ccc(Cl)c(Cl)c2)Oc2ccc(NS(=O)(=O)c3ccccc3)cc2C1=O", "cytotoxicity call": "inactive"}, {"smiles": "C[C@H]1CN([C@@H](C)CO)C(=O)c2cc(NC(=O)Nc3ccc(C(F)(F)F)cc3)ccc2O[C@H]1CN(C)Cc1ccccc1", "cytotoxicity call": "active"}, {"smiles": "COc1ccc(NC(=O)Nc2ccc3c(c2)C(=O)N([C@H](C)CO)C[C@H](C)[C@H](CN(C)C(=O)Nc2c(C)noc2C)OCCCC[C@H](C)O3)cc1", "cytotoxicity call": "inactive"}, {"smiles": "CO[C@@H]1CN(C)C(=O)c2ccc(NC(=O)C3CC3)cc2OC[C@@H](C)N(C(=O)Cc2ccccn2)C[C@@H]1C", "cytotoxicity call": "inactive"}, {"smiles": "Cc1ccc(S(=O)(=O)N(C)C[C@H]2Oc3ccc(NC(=O)Nc4ccc(C(F)(F)F)cc4)cc3CC(=O)N([C@H](C)CO)C[C@@H]2C)cc1", "cytotoxicity call": "active"}, {"smiles": "C[C@H](CO)N1C[C@H](C)[C@@H](CN(C)S(=O)(=O)c2ccc(Cl)cc2)Oc2ccc(NC(=O)CCN3CCOCC3)cc2C1=O", "cytotoxicity call": "inactive"}, {"smiles": "C[C@@H]1CN([C@H](C)CO)C(=O)c2cc(NC(=O)Nc3ccc(F)cc3)ccc2O[C@@H]1CN(C)C(=O)Nc1cccc2ccccc12", "cytotoxicity call": "active"}, {"smiles": "COc1ccc([Si](C)(C)[C@@H]2[C@@H](CCn3cc([C@H](O)c4ccccc4)nn3)O[C@]3(C(=O)N(c4ccccc4)c4ccccc43)[C@H]2C)cc1", "cytotoxicity call": "inactive"}, {"smiles": "C[C@@H]1CN([C@H](C)CO)C(=O)c2cc(NC(=O)Nc3ccc(C(F)(F)F)cc3)ccc2O[C@@H](C)CCCCO[C@@H]1CN(C)C(=O)Nc1cccc2ccccc12", "cytotoxicity call": "inactive"}, {"smiles": "Cc1[nH]c(=O)[nH]c(=O)c1S(=O)(=O)N1CCN(c2ccccc2)CC1", "cytotoxicity call": "inactive"}, {"smiles": "Cc1noc(C)c1NC(=O)Nc1cccc2c1O[C@H](CN(C)Cc1ccc(Cl)c(Cl)c1)[C@H](C)CN([C@@H](C)CO)C2=O", "cytotoxicity call": "inactive"}, {"smiles": "COc1ccc(S(=O)(=O)N(C)C[C@@H]2Oc3c(NS(=O)(=O)c4ccc(C)cc4)cccc3C(=O)N([C@@H](C)CO)C[C@H]2C)cc1", "cytotoxicity call": "inactive"}, {"smiles": "C[C@H]1CCCCO[C@H](CN(C)Cc2ccc(Cl)c(Cl)c2)[C@@H](C)CN([C@@H](C)CO)C(=O)c2cc(NC(=O)Cc3ccccc3)ccc2O1", "cytotoxicity call": "inactive"}, {"smiles": "C[C@@H]1CN([C@H](C)CO)C(=O)c2cc(Br)cnc2O[C@@H]1CN(C)S(=O)(=O)c1ccc(F)cc1", "cytotoxicity call": "inactive"}, {"smiles": "C[C@H](CO)N1C[C@H](C)[C@H](CN(C)CC2CCCCC2)Oc2ccc(NC(=O)Nc3ccc(F)cc3)cc2C1=O", "cytotoxicity call": "inactive"}, {"smiles": "CN(C)CCc1cc(Br)c(OCCCNC(=O)/C=C/c2cc(Br)c(OCCN3CCCC3)c(Br)c2)c(Br)c1", "cytotoxicity call": "active"}, {"smiles": "C[C@H](CO)N1C[C@H](C)[C@H](CN(C)C(=O)Nc2ccc(C(F)(F)F)cc2)OCCCC[C@H](C)Oc2ccc(NC(=O)Cc3ccccc3)cc2C1=O", "cytotoxicity call": "inactive"}, {"smiles": "CC1(C)CCC(c2ccc(Cl)cc2)=C(CN2CCN(c3ccc(C(=O)NS(=O)(=O)c4ccc(N[C@H](CCN5CCOCC5)CSc5ccccc5)c(S(=O)(=O)C(F)(F)F)c4)cc3)CC2)C1", "cytotoxicity call": "active"}, {"smiles": "C[C@@H]1CN([C@H](C)CO)C(=O)Cc2cc(NC(=O)CCC(F)(F)F)ccc2O[C@H]1CN(C)Cc1ccc(Oc2ccccc2)cc1", "cytotoxicity call": "inactive"}, {"smiles": "C[C@@H]1CN([C@@H](C)CO)C(=O)c2cc(NC(=O)Nc3ccc(F)cc3)ccc2O[C@@H]1CN(C)C(=O)Nc1cccc2ccccc12", "cytotoxicity call": "active"}, {"smiles": "Cc1cccc(S(=O)(=O)N2C[C@H](O)COC[C@H]3O[C@@H](CC(=O)NCCCN4CCOCC4)CC[C@@H]32)c1", "cytotoxicity call": "inactive"}, {"smiles": "C[C@H](CO)N1C[C@H](C)[C@H](CN(C)Cc2ccc(C(F)(F)F)cc2)OCCCC[C@H](C)Oc2ccc(NC(=O)NC3CCCCC3)cc2C1=O", "cytotoxicity call": "inactive"}, {"smiles": "C[C@H]1CN([C@@H](C)CO)C(=O)c2cc(NS(=O)(=O)c3ccc(Cl)cc3)ccc2O[C@H]1CN(C)Cc1ccc(C(F)(F)F)cc1", "cytotoxicity call": "inactive"}, {"smiles": "C[C@@H]1CN([C@@H](C)CO)C(=O)c2cc(NC(=O)Nc3ccc(F)cc3)ccc2O[C@@H]1CN(C)Cc1ccc(Oc2ccccc2)cc1", "cytotoxicity call": "active"}]}]}
